40 molecules from PubChem BioAssay (NCI) can be followed below.

Molecules are shown by their SMILES. Several values for one entry are separate records, joined by “and”; a condition that tells them apart may be missing. Equal values may be shown once. Compounds without any hit were thinned out: in the full panel of roughly 83,000, 20% have a hit.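 Growth was measured after 48 h exposure to one concentration of compound in 96-well plates. Values under 10 count as active.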 Activity calls are given as the source filed them.

For this assay, the system named is MDA-MB-468 breast. As to the kind of experiment: NCI-60 one-dose screen, 48 h (100 = growth as untreated, 0 = no growth, -100 = all killed). The conditions noted are these: 10 µM unless noted.
In the case of `CC1=C(C#N)C(=O)NC(C)C1` (stereo not given), the growth is 108% (inactive).

On to `COc1cnc2c(c1)C(=O)c1c-2n(CCCN2CCC(O)CC2)c(=O)c2cc(Cl)ccc12`, for which the growth is 38.5% (inactive). Take `CC(C)C[C@H]1C(=O)O[C@H](C(C)C)C(=O)N(C)[C@@H](C(C)C)C(=O)O[C@H](C(C)C)C(=O)N(C)[C@@H](C(C)C)C(=O)O[C@H](C(C)C)C(=O)N1C`: the growth was -7.13% (active).

Take `CN1CCN(CCCOc2ccc3nc(Nc4ccc(F)c(F)c4)ccc3c2)CC1`: the growth is 9.52% (active). Next, `[O-][n+]1ccccc1CCN(O)CCc1cccc[n+]1[O-]`: 110% (inactive). Next, `CO[C@@]12C=C[C@@]34CCC(=O)N3c3ccccc3[C@@H](O1)C4C2`: 108% (inactive); `O=C(N/N=C/c1ccc(Br)s1)c1[nH]c2ccc(Br)cc2c1-c1ccccc1`: -5.18% (active); `Cc1ccc(S(=O)(=O)N2CCc3ccc(O)c4c3C2CCc2ccccc2-4)cc1` (stereo not given): 106% (inactive). The same measure for `O=C(CSc1nnc(-c2cccs2)n1-c1ccccc1)Nc1ccc(F)cc1`: 88.7% (inactive); for `Cc1ccc2nc(-[n+]3cc4ccccc4cc3C)ccc2c1`: -14.5% (active); for `CC1=C(O)C(=O)CC1`: 104% (inactive). For `Nc1n[nH]c2ccc([C@@H]3Nc4cc5c(cc4[C@H]4C6CCC(C6)[C@@H]34)C(=O)NC5)cc12` (stereo not given in full), the growth is -9.96% (active). Next, `c1ccc(Cn2cc3c(c2)-c2nc(Nc4ccccc4)ncc2CC3)cc1`: 115% [100 µM] (inactive); `Cc1cc(C(=O)Nc2ncnc3nc[nH]c23)no1`: 96.4% (inactive). Take `CSc1nc2sc3c(c2c(=O)n1-c1ccc([N+](=O)[O-])cc1)CCCCC3`: the growth was 83% (inactive).

As to `CN(C)CC(C(=O)c1ccccc1)c1ccccc1` (stereo not given), the growth is -47.8% (active). For the molecule `C=CCn1c(C)nc2cc(Nc3nc(Nc4ccc5nc(C)n(CC=C)c5c4)nc4ccccc34)ccc21`, the growth was 118% (inactive).

Regarding `COc1cc(-c2nn(-c3ccc(NC(=O)c4ccc(Cl)c(Cl)c4)cc3)cc2-c2ccncc2)ccc1Cl`, the growth was 78.3% (inactive). Consider `COc1ccc(-c2nsc3c2NC(=O)CC3c2ccc(Cl)cc2)cc1` (stereo not given), for which the growth is 58.7% (inactive).

On to `CCCCCCCCCCCCCCCCNCCC[C@@H](C)[C@H]1CC[C@H]2[C@@H]3[C@H](OCCCN)C[C@@H]4C[C@H](OCCCN)CC[C@]4(C)[C@H]3C[C@H](OCCCN)[C@]12C`, for which the growth is -55.2% (active). The same measure for `O=C(/C=C/c1cccc(Cl)c1)c1cccc(OCCCCOc2cccc(C(=O)/C=C/c3cccc(Cl)c3)c2)c1`: 99.2% (inactive); for `Clc1nc(Cl)c2ncn(CCOCCn3cnc4c(Cl)nc(Cl)nc43)c2n1`: -72.3% (active); for `CCCCC(CCc1ccc([N+](=O)[O-])cc1)(C(C)=O)C(=O)OCC` (stereo not given): 83.8% (inactive).

Regarding `COc1cc(/C=C2\C(=O)Nc3ccccc32)ccc1OCc1ccc(F)cc1`, the growth was 102% (inactive). Next, `COc1ccc(-c2nc3sc4c(c3c(=O)[nH]2)CCCCCC4)cc1`: 98.5% (inactive); `COc1ccc(C(=O)/C=C/c2sc(Cl)nc2Cl)cc1`: -13.8% (active). The same measure for `NC(=O)c1cccc(-c2ccc(S(=O)(=O)Nc3ccc4c(c3)N(C(=O)C3CC3)CCC4)cc2)c1`: -4.85% (active); for `CCN(CCNS(C)(=O)=O)c1ccc(N)c(C)c1`: 56.5% (inactive) and 69.7% (inactive); for `COC(=O)c1ccc2[nH]c(O)c(C(=Nc3ccc(N(C)C(=O)CN4CCN(C)CC4)cc3)c3ccc(CCO)cc3)c2c1`: 37.7% (inactive). Next, `CCC(CC)NCC(C)(C)O`: 104% (inactive). On to `COc1ccc(-c2nn3c(-c4ccccc4F)nnc3s2)cc1`, for which the growth was 6.82% (active). Next, `C#COc1cccc(Nc2ncnc3cc(NC(=O)[C@H](C)Cl)ccc23)c1`: -11.4% [6.25 µM] (active); `Brc1cccc(-c2cc(-c3cnc4c(c3)OCCO4)n[nH]2)c1`: 7.76% (active). `COc1ccc2[nH]c(O)c(C(=Nc3ccc(N(C)C(=O)CN4CCN(C)CC4)cc3)c3ccccc3)c2c1`: the growth was 58.1% (inactive). The same measure for `CC1=NN(c2ccc(Cl)cc2)CC1(C)N=O` (stereo not given): 7.84% (active). For the molecule `CCC(/C=C\C(C)=O)CC`, the growth is 102% (inactive). Next, `COC(=O)[C@@]1(C)CC[C@]2(C)CC[C@]3(C)C4=CC=C5C(=CC(=O)C(O)=C5C)[C@]4(C)[C@@H](O)C[C@@]3(C)[C@@H]2C1`: 10.1% (inactive).

For `C=C(C)[C@@H]1CC[C@]2(COCCC#N)CC[C@]3(C)[C@H](CC[C@@H]4[C@@]5(C)Cc6c([nH]c7ccccc67)C(C)(C)[C@@H]5CC[C@]43C)[C@@H]12`, the growth was 115% (inactive). Next, `COc1cccc2cc(N(C)c3nc(C)nc4c3CCC4)ccc12`: 18% (inactive).

For the molecule `C=C(C)[C@@H]1CCC[C@]2(C(=O)N3CCN(C)CC3)CC[C@]3(C)[C@@H](CC[C@@H]4[C@@]5(C)CC/C(=N\NC(=O)c6ccncc6)C(C)(C)[C@@H]5CC[C@]43C)[C@@H]12`, the growth was 113% (inactive).
